M1 PAM: human CHRM1 positive allosteric modulation; P11229; activation, % at 3 µM; CHO-K1 hM1, Fluo-8 calcium fluorescence, ACh EC20; 0% = ACh EC20, 100% = maximal ACh; AID 588819; 360,000 tested, 0.088% active; in the data active = activation above about 19%, passing the limit was not always enough
ATG4B inhibitor: inhibitors of human ATG4B cysteine protease; 340,000 tested, 0.51% active; ATG4B cleavage of LC3-PLA2, NBD-HPC fluorescence, 1 h; inhibition, % at 8.33 µM; AID 504462; Q9Y4P1; in the data active = inhibition above about 40%
Target sequence (Q9Y4P1 whole entry, looked up): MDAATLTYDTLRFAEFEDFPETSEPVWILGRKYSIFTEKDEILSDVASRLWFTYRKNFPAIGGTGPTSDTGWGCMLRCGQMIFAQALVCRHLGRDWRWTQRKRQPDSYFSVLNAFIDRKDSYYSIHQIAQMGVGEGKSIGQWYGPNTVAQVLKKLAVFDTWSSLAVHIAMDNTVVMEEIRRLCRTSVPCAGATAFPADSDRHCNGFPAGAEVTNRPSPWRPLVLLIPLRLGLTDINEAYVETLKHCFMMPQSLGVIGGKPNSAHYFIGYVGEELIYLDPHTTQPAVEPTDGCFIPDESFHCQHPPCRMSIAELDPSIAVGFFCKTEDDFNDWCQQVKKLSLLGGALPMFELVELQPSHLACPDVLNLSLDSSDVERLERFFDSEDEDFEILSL
M1 ag: human M1 muscarinic receptor agonism; CHO-K1 hM1, Fluo-8 calcium fluorescence, agonist mode; 0% DMSO, 100% acetylcholine EC100; activation, % at 3 µM; 360,000 tested, 0.33% active; AID 588814;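 active = activation above the run's mean compound activation plus 3 SD, cut at about 16% in these data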;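 note: peak over basal fluorescence ratio within a 140 s kinetic read after compound addition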
Myeloid diff MLP: myeloid differentiation induction | ER-HoxA9 myeloid progenitors, lysozyme-GFP differentiation, flow cytometry | calls only at 10 µM | 360,000 tested, 1% active | AID 624256;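 active = normalized GFP-positive differentiation at or above the plate's own cutoff, the solvent-only control mean plus 3 SD; inconclusive = no clear call, values can overlap the other calls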;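 note: cells exposed to compound for four days before flow analysis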
SKN-1 block: C. elegans SKN-1 inhibition | 360,000 tested, 0.49% active | AID 624304 | inhibition, % at 21.8 µM | C. elegans VP596 Pgst-4::GFP/RFP ratio, acrylamide-induced, 24 h;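 active = interference check ratio from 0.5 to 1.5 plus GFP to RFP signal ratio inhibition reaching or exceeding a fixed threshold, cut at about 30% in these data, passing the limit was not always enough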
CHRM1 antagonist: human CHRM1 antagonism; P11229; CHO-K1 hM1, Fluo-8 calcium fluorescence, ACh EC80 antagonist; inhibition, % at 3 µM; 360,000 tested, 1.3% active;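 active = percent inhibition above its own plate's cutoff, namely the mean of that plate's compound wells plus 3 SD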;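 note: peak over basal fluorescence ratio during 140 s after agonist addition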
Each line names hits and unclear results; the compound was inactive in the other large screens. An excerpt weighted towards active compounds, which were near 3.5% of everything screened.

S=C(NCc1ccccc1Cl)Nc1ccccc1Cl	none
C/C(=N\NC(=O)c1ccc2c(c1)OCO2)c1ccc2c(c1)OCO2	none
CCNC(=S)NNC(=O)CCc1nc2cc(Cl)ccc2n(Cc2ccccc2)c1=O	Myeloid diff MLP active
O=C(/C=C/c1cccc(C(F)(F)F)c1)OCC(=O)N1CCN(c2ccccc2)CC1	none
CCOC(=O)C1CCCN(C(=O)/C=C/c2cc(OC)c(OC)c(OC)c2)C1 (stereo not given)	M1 ag 23.9
C[C@@H]1CN([C@H](C)CO)C(=O)CCCn2nncc2CO[C@@H]1CN(C)C(=O)C1CCCCC1	none (no result: ATG4B inhibitor)
CCOC(=O)c1c(S(=O)(=O)NCC(=O)N2CCN(c3cccc(OC)c3)CC2)c(C)n(C)c1C	none
c1ccc(C(c2nnnn2C2CCCC2)N2CCCCCC2)nc1 (stereo not given)	CHRM1 antagonist 34
COc1ccc(CNC(=O)C2CCN(S(=O)(=O)c3ccc4nc5c(c(C(=O)O)c4c3)CC(C)CC5)CC2)cc1 (stereo not given)	none
COC(=O)c1cc(S(=O)(=O)N(C)Cc2ccco2)c[nH]1	none
Cc1ccc(C(=O)C[n+]2cccc3cc(C)ccc32)cc1	Myeloid diff MLP active
C=C(C)[C@@H]1CC=C(CN2CCN(Cc3ccccc3)CC2)CC1	CHRM1 antagonist 38
CCC(=O)c1ccc2c(c1)N(CCCN(C)C)c1ccccc1S2	CHRM1 antagonist 94
COc1ccc(N2C(=O)[C@@H]3[C@H](C2=O)[C@H]2c4ccccc4C=CN2[C@@H]3C(=O)Nc2ccccc2)cc1	M1 ag 50
COc1cccc(C(=O)N2CCN(C3CCC(c4ccccc4)CC3)CC2)c1OC (stereo not given)	M1 ag 43
COC(=O)C1=C(\O)CCCC/C=C\1C(=O)O	none
COc1cccc(C2C(C(=O)Nc3ccccc3)=C(C)N=c3s/c(=C/c4ccc(OCC(=O)O)cc4)c(=O)n32)c1 (stereo not given)	none
O=C(NCCN1C(=O)S/C(=C\c2cccnc2)C1=O)C1=NN(c2ccccc2)C(=O)CC1	none
COc1cn(-c2ccccc2)nc1C(=O)NCc1ccccc1	M1 PAM 32.6
O=C(COc1ccc(C(=O)NCc2cccnc2)cc1)Nc1cccc(C(F)(F)F)c1	CHRM1 antagonist 36
CCOc1ccc(NC(=O)c2sccc2-n2cccc2)cc1	none
COc1ccc(CN2CC(=O)N(c3ccc(C)cc3)C2=S)cc1OC	none
C[N+](C)(C)CC/C=C1/c2ccccc2CSc2ccccc21	CHRM1 antagonist 96
N/C(=N\OC(=O)c1ccco1)c1cccc([N+](=O)[O-])c1	none
CCN(CC)c1ccc(/C=C2\CCC(/C=C(/C#N)C(=O)Nc3ccccc3F)=C2N2CCOCC2)cc1	none
O=C(Nc1ccc(Cl)c(S(=O)(=O)N2CCOCC2)c1)[C@@H]1CCCN1C(=O)c1cccs1	none
O=C(OCc1nnc(-c2ccc(Br)cc2)o1)c1cncc(Br)c1	none
Cc1cccc(NC(=O)CN2C(=O)N/C(=C/c3ccc(C)s3)C2=O)c1	Myeloid diff MLP active
COc1cc(CNC2CCCC2)cc(Cl)c1OCc1ccccc1Cl	none
C#CCOCCOCCOCCNc1nc(N2CCN(C(=O)[C@H]([C@@H](C)O)n3cc(CCCCN)nn3)CC2)nc(N2CCN(C(=O)[C@H](CCCCN)n3cc(CCCC)nn3)CC2)n1	Myeloid diff MLP active
CC1=NN(Cc2ccccc2)C(=O)/C1=C\c1ccc(N(C)C)cc1	SKN-1 block 34
CC1=C(C(=O)Nc2cccc(C(=O)NC3CCCC(C)C3C)c2)SCCO1 (stereo not given)	Myeloid diff MLP active
N#Cc1ccccc1Cn1cc(/C=C/[N+](=O)[O-])c2ccccc21	CHRM1 antagonist 50.4
CC1CCN(C(=O)c2cc(-c3ccco3)on2)CC1	none
C#CC[N+](C)(C)CC#Cc1ccccc1	Myeloid diff MLP active
N/C(=N\OC(=O)c1ccco1)c1cccc(Br)c1	SKN-1 block 57
O=S1(=O)CC(N2CCN(CCO)CC2)CN1Cc1cn(Cc2ccc(C(F)(F)F)cc2)nn1 (stereo not given)	none (no result: M1 PAM, ATG4B inhibitor, M1 ag, CHRM1 antagonist)
CCN(CC)c1ccc(/C=C/C(=O)C2C(=O)C=C(C)OC2=O)cc1 (stereo not given)	M1 ag 134, Myeloid diff MLP active, CHRM1 antagonist 56
O=c1[nH]ccc2c(O)cccc12	M1 ag 27
CCCCOc1ccc(C2=CSC3=NCCN23)cc1[N+](=O)[O-]	CHRM1 antagonist 59.0
CC1=C(C(=O)Nc2ccccc2)C(c2ccc(C)o2)n2c(s/c(=C\c3ccco3)c2=O)=N1 (stereo not given)	Myeloid diff MLP active
CN1CCCCCC1=Nc1ccccc1C#N	CHRM1 antagonist 27
O=C(Nc1cc(Cl)cc(Cl)c1)C1CCCC1	none
CN(Cc1ccccc1)C(=O)c1ccc(NC(=O)Cc2cccc(NC(=O)C3CCCN(C(=O)C4CCCC4)C3)c2)cc1 (stereo not given)	none
COc1ccccc1C(=O)Nc1ccc(Br)c2cccnc12	SKN-1 block 38.9
COC(=O)C1CCN(Cc2ccc(C)cc2)CC1	none
O=C(Nc1ccc(C(O)c2ccccc2)cc1)[C@@H]1O[C@H](CO)[C@H](O)[C@H](O)[C@H]1O (stereo not given in full)	none (no result: ATG4B inhibitor)
O=C(NCc1ccccc1)c1cccc(NC(=O)c2ccccc2)c1	none
CC(=O)NC(=S)Nc1ccc(S(=O)(=O)N2CCOCC2)cc1	none
CCCN1C(=O)/C(=C/c2ccc(N3CCCC3)c(C)c2)NC1=S	M1 ag 46.9, Myeloid diff MLP active, SKN-1 block 45.9, CHRM1 antagonist 58.7
CC1=CC2=NC(=O)/C(=C/c3coc4ccc(Cl)cc4c3=O)C(=N)N2O1	M1 ag 29.4
COc1ccc(C(C)=O)cc1CN1C(=O)C(C)ON=C1c1cccc(C(F)(F)F)c1 (stereo not given)	SKN-1 block 35 (no result: ATG4B inhibitor)
CC(C)N(Cc1nccn1C)C(=O)C1CCC(=O)N(CCc2ccccc2)C1 (stereo not given)	none (no result: ATG4B inhibitor)
CC(C)(C)NC(=O)CSc1nc2ccc(NC(=O)CSc3nnnn3Cc3ccccc3)cc2s1	CHRM1 antagonist 19
CCCNC(=S)NC1CC2CCCC(C1)N2Cc1ccc(F)cc1 (stereo not given)	CHRM1 antagonist 48.1
COc1ccc(-c2ccc(CN3C(CC(C)C)C(=O)N(Cc4cn(CC5CCCCC5)nn4)CCS3(=O)=O)cc2)cc1OC (stereo not given)	none (no result: ATG4B inhibitor)
FC(F)Sc1ccc(-n2cc(-c3ccccc3)[n+]3c2CCC3)cc1	CHRM1 antagonist 69.7
CC(C)N1CCN(c2ccncc2S(=O)(=O)N2CCCCC2)CC1	CHRM1 antagonist 97.5 (no result: ATG4B inhibitor)

Compound activity deposited in PubChem BioAssay by several laboratories.
